From PubChem BioAssay (Tox21)
Inconclusive results are not listed. The source made the active and inactive calls. Unless noted, the call rests on the fitted dose curve; in most records, active means well fitted curve in the direction sought with a large enough effect in the repeat runs; inconclusive means weak or mixed curves; inactive means no such curve, though single readings can be large; an effect the other way counts as inactive or inconclusive.

Assays:
[1] = molecular target: Retinoic acid receptor RXR-alpha (Homo sapiens) (UniProt P19793); experiment: qHTS assay to identify small molecule agonists of the RXR signaling pathway (AID 1159527; calls by dose curve; further: nearly all actives have a fitted effect of over 35% in size)
Summary of the method: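 Cells plated at 2,000/well, rested 5 hr at 37 C, pin-dosed with DMSO compound solutions, incubated 16 hr, then loaded with B/G FRET substrate for 2 hr at RT before dual-emission fluorescence reading.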

[2] = qHTS assay to identify small molecule agonists of the RXR signaling pathway - cell viability counter screen (AID 1159529); further: nearly all actives have a fitted effect of over 50% in size; further: potency means the concentration at half of the fitted maximal effect
Summary of the method: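 Steps: seed RXR-alpha-UAS-bla HEK 293T cells in assay medium containing 2% charcoal-stripped FBS; incubate 5 hr; add compounds in DMSO; incubate 16 hr at 37 C; after the bla read, add CellTiter-Glo and read luminescence at 30 min.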

[3] = qHTS assay to identify small molecule antagonists of the retinoid acid receptor (RAR) signaling pathway - cell viability counter screen (AID 1159551); further: nearly all actives have a fitted effect of over 35% in size
Summary of the method: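 Retinol-stimulated (1 uM final) C3RL4 cells, compound 6 h, 37 C; readout CellTiter-Glo luminescence (ATP) after 30 min RT incubation.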

[4] = qHTS assay to identify small molecule agonists of the retinoic acid receptor (RAR) signaling pathway (AID 1159553)
Summary of the method: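 Reporter readout comes from luciferase under RARE control in C3RL4 cells; compound exposure lasts 6 hr at 37 C in 5% CO2, and luminescence is recorded following a 30 min room-temperature incubation with reagent.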

[5] = qHTS assay to identify small molecule antagonists of the retinoic acid receptor (RAR) signaling pathway (AID 1159552; further: nearly all actives have a fitted effect of over 50% in size)
Summary of the method: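 Retinol at 1 uM final stimulated RARE-luciferase expression in C3RL4 cells exposed to test compounds for 6 hr at 37 C. Reduced luminescence, read 30 min after detection reagent, indicated pathway antagonism.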

[6] = qHTS assay to identify small molecule antagonists of the estrogen related receptor (ERR) signaling pathway (AID 1224819;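 further: luminescence from an ERR-driven luciferase reporter measured with One-Glo reagent; series mostly up to about 46 µM; nearly all actives have a fitted effect of over 50% in size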)
Summary of the method: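 Luminescence readout (One-Glo, 30 min, RT) of ERR cell line after 18 h compound exposure at 37 C; cells seeded 2,000/well, pre-incubated 6 h, compounds pinned from DMSO stocks.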

[7] = qHTS assay to identify small molecule agonists of the estrogen related receptor (ERR) signaling pathway (AID 1224820)
Summary of the method: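 ERR reporter cell line (from NTP), 2,000 cells/well, incubated 6 h before compound addition, then 18 h at 37 C. Luminescence measured 30 min after One-Glo reagent at room temperature.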

[8] = system: estrogen-related receptor alpha (ERRalpha) with PGC-1alpha coactivator, human; experiment: qHTS assay to identify small molecule antagonists of the estrogen related receptor signaling pathway with the pleiotropic PPARgamma coactivator (PGC) (AID 1224821; calls by dose curve;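 further: series mostly up to about 46 µM; lower luminescence signal means antagonism of PGC/ERR signalling; nearly all actives have a fitted effect of over 50% in size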)
Summary of the method: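 PGC/ERR reporter cell line, plated 6 h before compound addition, then exposed 18 h at 37 °C. Luciferase activity read by luminescence 30 min after One-Glo addition; decrease indicates antagonism.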

[9] = qHTS assay to identify small molecule agonists of the estrogen related receptor signaling pathway with the pleiotropic PPARgamma coactivator (PGC) (AID 1224823)
Summary of the method: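 PGC/ERR reporter cells seeded 6 h, then exposed to compounds (23 nL in DMSO) for 18 h at 37 C. One-Glo luciferase luminescence read after 30 min at room temperature.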

Measured: Potency

Chain of Retinoic acid receptor RXR-alpha (Homo sapiens) (P19793 whole entry, looked up): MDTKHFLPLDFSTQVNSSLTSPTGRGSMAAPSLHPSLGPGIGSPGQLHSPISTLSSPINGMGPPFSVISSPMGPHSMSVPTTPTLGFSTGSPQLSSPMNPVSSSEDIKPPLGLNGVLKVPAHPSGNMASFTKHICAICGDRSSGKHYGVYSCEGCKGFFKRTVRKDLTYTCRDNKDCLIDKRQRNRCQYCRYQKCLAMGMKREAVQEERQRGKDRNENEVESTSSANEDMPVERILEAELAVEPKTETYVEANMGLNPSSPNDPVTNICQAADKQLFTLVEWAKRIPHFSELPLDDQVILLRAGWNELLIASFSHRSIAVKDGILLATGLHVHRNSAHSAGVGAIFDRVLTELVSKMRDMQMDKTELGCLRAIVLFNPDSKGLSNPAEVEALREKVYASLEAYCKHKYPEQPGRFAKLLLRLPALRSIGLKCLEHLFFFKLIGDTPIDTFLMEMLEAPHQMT

CC(C)(C)c1cccc(O)c1
inactive: [1] | [2] | [3] | [4]

FC(F)(F)C(F)(F)C(F)(F)C(F)(F)C(F)(F)C(F)(F)C(F)(F)C(F)(F)Br
inactive: [1] | [2] | [3] | [5] | [4]

Nc1cccc(S(=O)(=O)O)c1
inactive: [1] | [2] | [3] | [5] | [4]

CCN(CC)C(=O)N(CC)CC
inactive: [1] | [2] | [3] | [5] | [4]

Oc1ccccc1F
inactive: [1] | [2] | [3] | [4]

CNCCC(Oc1ccccc1OC)c1ccccc1 (stereo not given)
inactive: [6] | [7] | [8] | [9]

CCCCCCCCc1ccc(S(=O)(=O)O)cc1
active: [2] 24.3 µM
inactive: [3] | [5] | [4]

Cc1ccc([N+](=O)[O-])c(N)c1
inactive: [2] | [3]

CC1(O)CSC(C)(O)CS1 (stereo not given)
inactive: [2] | [3] | [5] | [4]

CC(C)=CCCC(C)CCOC=O (stereo not given)
inactive: [2] | [3] | [5]
